Screening results as filed in PubChem BioAssay.
Most compounds without a hit are left out; they make up all but 32% or so of the library.
CYP2C19 inh = human CYP2C19 inhibition; P33261; CYP2C19 Supersomes, luciferin-H EGE luminescence, 30 min; inhibition, % at 5 µM; 96,000 tested, 21% active;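 active = CYP2C19 inhibition above a set limit at 5 µM in the primary screen, cut at about 50% in these data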
CYP2C9 inh = inhibitors of human CYP2C9. P11712. CYP2C9 Supersomes, luciferin-H conversion, luminescence. inhibition, % at 5 µM. 96,000 tested, 20% active. AID 777;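 active = blocking of liver enzyme CYP2C9 beyond about 50% at 5 µM, limit read from the data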
Target sequence (P11712 whole entry, looked up): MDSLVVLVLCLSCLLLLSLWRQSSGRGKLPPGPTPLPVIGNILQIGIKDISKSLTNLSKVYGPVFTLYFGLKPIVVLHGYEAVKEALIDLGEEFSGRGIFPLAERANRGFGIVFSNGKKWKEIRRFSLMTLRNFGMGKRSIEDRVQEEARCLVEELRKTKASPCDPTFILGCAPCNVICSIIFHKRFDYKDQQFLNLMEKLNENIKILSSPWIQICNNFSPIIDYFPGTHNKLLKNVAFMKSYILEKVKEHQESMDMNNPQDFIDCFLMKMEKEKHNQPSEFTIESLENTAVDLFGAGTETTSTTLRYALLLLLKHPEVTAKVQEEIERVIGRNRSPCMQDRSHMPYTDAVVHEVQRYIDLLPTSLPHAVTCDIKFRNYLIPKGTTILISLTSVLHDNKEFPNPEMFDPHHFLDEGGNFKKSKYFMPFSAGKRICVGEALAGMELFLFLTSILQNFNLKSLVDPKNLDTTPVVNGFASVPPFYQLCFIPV
CYP2C9 act = CYP2C9 (human) activation; AID 1024; recombinant CYP2C9, luciferin-H conversion, luminescence; hits give high values; factor 1 = untreated enzyme, 0 = blocked; activation factor at 5 µM; 96,000 tested, 1.4% active; P11712;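 active = activation factor of 2 or more for CYP2C9 at a 5 µM dose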
PostGolgi yeast = growth inhibition of a yeast mutant, post-Golgi transport screen. AID 739. 98,000 tested, 0.9% active. post-Golgi transport phenotypic cell assay. inhibition, % at 10 µM;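 also: yeast cells grown in 1536-well plates; yeast grown about 18 h at 30C before absorbance read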
PostGolgi ctrl = growth of the yeast control strain, post-Golgi counter-screen; efflux-deficient yeast background strain, growth absorbance A615, 16 h; inhibition, % at 10 µM; 98,000 tested, 5% active; AID 738
CYP2C19 act = activators of human cytochrome P450 2C19; P33261; recombinant CYP2C19, luciferin-H EGE luminescence; hits give high values; 0 = fully inhibited enzyme, 1 = untreated enzyme; activation factor at 5 µM; 96,000 tested, under 10 active; AID 1025;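 active = activation factor of at least 2 at 5 µM in the primary screen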
Each line names hits and unclear results; the compound was inactive in the other large screens. Rule as the data show it, unless noted: active = inhibition above about 30%; inactive = the rest.

CCN(CC)C(=O)CSc1nc2cc3c(cc2c(=O)n1Cc1ccc2c(c1)OCO2)OCO3	none
CCc1nc(SCC(=O)Nc2cc(C)on2)c2c(C)c(C)sc2n1	none
Cc1cc(OC(=O)c2ccccc2Br)cc(=O)n1C	none
Cc1ccc(S(=O)(=O)Cc2cn3cccnc3n2)cc1	none
COc1cccc(NC(=O)c2ccccc2NS(C)(=O)=O)c1	CYP2C9 inh 65
Cc1ccc2[nH]c3c(N4CCCCCC4)ncnc3c2c1	none
CN(C)C(=O)COC(=O)[C@H](Cc1ccccc1)NC(=O)c1ccco1	none
CCOC(=O)N1CCN(c2c(N3CCc4ccccc43)c(=O)c2=O)CC1	none
COc1cccc(NC(=O)COc2ccc(N3CC(C(=O)NCC(C)C)CC3=O)cc2)c1 (configuration not stated)	none
Clc1cccc(NCc2nnc(SCc3ccccc3Cl)o2)c1	PostGolgi ctrl 39.9
COc1ccc(NC(=O)c2ccccc2NS(C)(=O)=O)cc1OC	CYP2C9 inh 57
CC(=O)OCc1c(COC(C)=O)[n+](=O)c2ccccc2n1[O-]	none
CCOC(=O)C1CCCN(S(=O)(=O)Cc2ccccc2)C1 (configuration not stated)	none
COc1ccc2nc(NC(=O)CSc3nc(C)cc(=O)[nH]3)sc2c1	CYP2C9 inh 52
COc1cccc(NC(=O)c2ccc(NC(C)=O)cc2)c1	none
CCc1nnc(NC(=O)CSc2nnc(-c3ccccc3O)n2CC)s1	CYP2C19 inh 75.9, CYP2C9 inh 76.8
Cc1nn(CC(=O)Nc2ccc3c(c2)nc(CN2CCCC2)n3C)c(=O)c2ccccc12	none
O=C(c1ccccc1F)N(Cc1ccc(F)cc1)C1CCS(=O)(=O)C1 (configuration not stated)	CYP2C19 inh 83
CCCOn1nnnc1-c1ccccc1	none (no result: CYP2C19 inh, CYP2C9 inh, CYP2C9 act, CYP2C19 act)
CNc1c([N+](=O)[O-])cnn1-c1ccc(Cl)cc1	none
O=S(=O)(NC1CC1)c1ccc(S(=O)(=O)N2CCc3ccccc32)cc1	CYP2C19 inh 72, CYP2C9 inh 82
CN=Cc1cc(-c2ccccc2)sc1O	none
COC(=O)c1ccc2c(=O)sc(N3CCC(C(N)=O)CC3)nc2c1	none
O=C(CSc1cn(CCNC(=O)c2cccs2)c2ccccc12)NC1CCCC1	CYP2C19 inh 68.6, CYP2C9 inh 82.4
Cc1cc(C)c2cc(C)c3nnc(SCC(=O)NCc4ccc5c(c4)OCO5)n3c2c1	none
O=C(O)c1ccc(CSCc2c(F)cccc2Cl)o1	none
CC1CCCC/C1=N\NS(=O)(=O)c1ccc(Br)cc1 (configuration not stated)	CYP2C9 inh 51
CCOC(=O)C(C)Sc1nnc(-c2ccccc2O)n1Cc1ccccc1 (configuration not stated)	none
N#C/C(=C\c1ccc(-c2ccccc2)o1)C(=O)Nn1cnnc1	CYP2C19 inh 92.0, CYP2C9 inh 98.8
CCCCOC(=O)c1ccc(NC(=O)c2cc(Cl)ccc2OC)cc1	CYP2C9 act 2.5
CC(C)NC1=C(Cl)C(=O)c2ccccc2C1=O	CYP2C19 inh 90
COc1ccc(-c2ccc(SCC(=O)NCc3ccco3)nn2)cc1OC	none
COc1ccc(-c2cc(C(=O)Nc3c(C)nn(Cc4ccccc4Cl)c3C)no2)cc1OC	CYP2C9 inh 63
COc1ccc(OC)c(NC(=O)CSc2nnc(CNC(=O)COc3ccc(Cl)cc3)o2)c1	CYP2C19 inh 60.7
CCOC(=O)CSc1nnc(CNC(=O)c2ccc(OC)c(OC)c2)n1C	none
O=C(NCc1ccco1)c1cnn2c1NC(c1ccccc1)CC2C(F)(F)F (configuration not stated)	CYP2C9 inh 83
COC(=O)c1cccc(NC(=O)CSc2nnc(C)n2Cc2ccccc2)c1	CYP2C19 inh 69.8, CYP2C9 inh 89.3
COCCCNC(=O)c1ccc(N(C)S(=O)(=O)c2ccc(OC)cc2)cc1	CYP2C9 inh 70
CSc1nc2ccccc2cc1/C=C(\C#N)c1cccc(C)c1	none
COc1ccc(S(=O)(=O)N(C)CC(=O)NC2CCCCC2)cc1Cl	CYP2C19 inh 53, CYP2C9 act 2.4
